IL1B secr inh – inflammasome signaling inhibition, IL-1 beta readout | THP-1 LPS/ATP IL-1B secretion, AlphaLISA, 16 h; active compounds read low | activity change, % at 57.5 µM | hit rate 4.7% among 360,000 | AID 743279; in the data active means activity change below about -50%; inconclusive means mostly about -30% to -49%
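Secreted IL-1B measured by AlphaLISA bead assay after 16 h compound exposure of THP-1 cells; compounds (final up to 57.5 uM) added 1 h before LPS (250 ng/mL) and ATP (1.25 mM) stimulation; lower signal means less secretion.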
ClpP mod – qHTS Assay for Activators of ClpP; ATP-dependent Clp protease proteolytic subunit (Bacillus subtilis (strain 168)), P80244; purified B. subtilis ClpP, FRET peptide cleavage, 20 min; Potency, µM (series often up to 57.5 µM); hit rate 1.9% among 340,000; AID 651965, 2013; active means well fitted falling curve with a large enough effect; inconclusive means small, poorly fitted or top-dose-only effect; inactive means no such curve, though single readings can be large or run the other way; further: the source files actives as falling curves though it sought activators and does not explain the sign; nearly all actives have a fitted effect of over 65% in size
Target sequence (P80244 whole entry, looked up): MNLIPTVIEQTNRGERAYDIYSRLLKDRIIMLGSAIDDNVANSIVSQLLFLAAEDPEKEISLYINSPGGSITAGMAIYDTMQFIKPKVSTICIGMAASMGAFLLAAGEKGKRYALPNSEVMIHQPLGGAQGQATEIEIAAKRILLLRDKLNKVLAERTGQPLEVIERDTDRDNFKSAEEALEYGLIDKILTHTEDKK
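Buffer: 100 mM Tris/HCl pH8, 100 mM KCl, 0.05% low protease BSA, 2.5% glycerol, 0.01% Tween-20. ClpP 10 microg/mL final; 20 min RT; delta FRET normalized to ADEP and DMSO controls.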
TDP1 cell noCPT – qHTS for Inhibitors of human tyrosyl-DNA phosphodiesterase 1 (TDP1): qHTS in cells in absence of CPT; hit rate 15% among 420,000; AID 686978, 2013; Potency, µM (top dose mostly 46.2 µM), usual class: inhibitors; DT40 Tdp1-/- hTDP1 cells, no CPT, ATP luminescence, 48 h; further: nearly all actives have a fitted effect of over 55% in size
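Growth of hTDP1-complemented DT40 Tdp1-knockout cells is measured by ATP luminescence after at least 48 hr compound exposure at 37 °C, with DMSO substituting for the 20 nM CPT used in the parallel screen.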
TDP1 cell CPT – DT40-hTDP1 cell growth loss with CPT; hit rate 12% among 420,000; AID 686979; chicken DT40 Tdp1-/-;hTDP1 cells + 20 nM CPT, ATP luminescence, 48 h; Potency, µM (doses to about 46.2 µM), usual class: inhibitors; further: nearly all actives have a fitted effect of over 55% in size
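Chicken DT40 Tdp1-/- cells stably complemented with human TDP1 were seeded at 400 cells/well in medium containing 20 nM camptothecin, exposed to pin-transferred compounds, and grown at 37 °C for at least 48 hr. Viability was read as ATP luminescence.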
D3 antag – D3 dopamine receptor (human) antagonism. AID 652054. D3R cells, DiscoveRx beta-arrestin luminescence, antagonist mode; active compounds read low. hit rate 2.5% among 360,000. max response, negative = inhibition, %; in the data active means max response below about -50%; inconclusive means no clear call, values can overlap the other calls
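Cells expressing the human receptor were seeded at 1500 cells/well, incubated overnight at 37 degrees C in 5% CO2, then exposed to library compounds with dopamine controls for 90 minutes at 37 degrees C before luminescent detection.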
DRD3 agonist – activates the human D3 dopamine receptor; P35462; D3R DiscoveRx beta-arrestin cells, luminescence, 90 min; max activation, %; hit rate 0.58% among 410,000; in the data active means max activation above about 30%
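Cells at 1500/well, incubated overnight, then treated with pinned compounds (dopamine as control) for 90 min at 37 degrees C. DiscoveRx reagent added for 30 - 60 minutes at room temperature; luminescence read.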
Numbers stand for hits; n = inactive; u = inconclusive; x = no result given; [ ] = dose if it differs, or a comment. An excerpt weighted towards active compounds, which were near 21% of everything screened. Unless noted, the call rests on the fitted dose curve; in most records, active means well fitted inhibition curve with a large enough effect; inconclusive means small, poorly fitted or top-dose-only effect; inactive means flat fitted curve, though single readings scatter.

SMILES	IL1B secr inh	ClpP mod	TDP1 cell noCPT	TDP1 cell CPT	D3 antag	DRD3 agonist
COc1cc(-c2nnc(CSc3nnc(Nc4ccc(C(C)C)cc4)s3)o2)cc(OC)c1OC	n	x	5.8µM	5.8µM	n	n
O=C(C1COc2ccccc2O1)N(Cc1cccnc1)c1nc2ccc(Cl)cc2s1 (configuration not stated)	x	n	n	n	x	n
COc1ccc(CCNC(=O)/C=C/c2ccc(OC)c(S(=O)(=O)N3CCOCC3)c2)cc1	n	n	5.8µM	u	n	n
CC(C)N(Cc1ccccc1)S(=O)(=O)c1ccc(Cl)nc1	n	x	u	n	n	n
O=C(NC1CCCCC1)n1c(=O)oc2ccccc21	n	n	u	u	n	n
O=C(c1ccc2c(=O)n(-c3ccccc3)c(=S)[nH]c2c1)N1CCN(c2ccccc2)CC1	n	n	12µM	15µM	n	n
CC(C)Sc1nnc2c3ccccc3n(C)c2n1	x	n	u	u	x	x
O=C(Cn1cnc2ccccc21)N/N=C/c1ccccc1	n	n	n	n	n	n
OC(CN1CCN(c2ccccc2)CC1)Cn1c2ccccc2c2ccccc21 (configuration not stated)	n	n	13µM	18.4µM	n	n
O=c1oc2ccccc2cc1-c1cn2cc(Cc3ccc(Cl)cc3)sc2n1	x	n	2.59µM	3.26µM	x	n
CCN(CC)C(=O)c1cccc(NC(=O)c2cc(C3CC3)nc3c2cnn3C(C)C)c1	n	n	u	u	n	n
COC(=O)c1c(NC(=O)COC(=O)[C@@H](NS(=O)(=O)c2ccc(C)cc2)C(C)C)sc2c1CCC2	n	28µM	23µM	u	n	n
NC(=O)NN=C1c2cc(S(=O)(=O)N3CCOCC3)ccc2-c2ccc(S(=O)(=O)N3CCOCC3)cc21	x	n	n	u	x	x
CCOC(=O)N1CCC(NC(=O)c2ccc3c(c2)N(Cc2ccccc2)CCS3)CC1	n	n	14.6µM	18.4µM	n	n
Cc1cc(NC(=O)Nc2csc3c2CCCC3)ccc1Br	x	n	9.2µM	8.2µM	x	n
Cc1ccc2c(c1)c1c(n2CC(O)Cn2ccnc2C)C(=O)CCC1 (configuration not stated)	n	n	u	u	n	n
COc1ccc(Br)cc1CNC(=O)Cn1nc(C)n2cccc2c1=O	n	n	u	n	n	n
CCOC(=O)c1cc(S(=O)(=O)Nc2cccc(OC)c2)cn1C	n	n	u	21µM	n	n
C=C1C(=O)O[C@@H]2[C@H]3O[C@]3(C)CCC=C(C)CC[C@@H]12	x	x	2.1µM	3µM	x	x
Cc1csc(-c2nc3ccccc3n2C(C(=O)NC(C)(C)C)c2cc3ccccc3o2)c1 (configuration not stated)	n	n	15µM	u	n	n
CN=C(c1ccc(C)cc1)n1c(=S)nc(-c2ccc(C)cc2)n(C)c1=S	n	x	18µM	u	n	n
COc1ccc(C2CCCN2C(=S)Nc2cccc(C)c2C)cc1OC (configuration not stated)	n	x	u	n	n	n
COc1ccc2c(c1)-c1nc(-n3ncc(C(=O)N(C)C(C)c4ccon4)c3C3CC3)ncc1CC2 (configuration not stated)	x	x	u	n[9.04 µM]	x	x
COc1ccc(/C(C)=N\NC(=O)CNC(=O)C(c2ccccc2)c2ccccc2)cc1OC	n	n	n	u	n	n
CCC1CCCCN1CCCNC(=O)c1ccc2c(c1)NC(=O)CS2 (configuration not stated)	n	n	n	n	n	n
COc1ccccc1COc1ccc2c(C)c(CC(=O)O)c(=O)oc2c1C	n	n	n	n	n	n
C=CCn1c(SCc2nc3ccccc3c(=O)[nH]2)nc2scc(C3CC3)c2c1=O	n	x	16µM	15µM	n	n
CC(=Nc1ccc(C)cc1C)c1sc2ccccc2c1O	n	n	18µM	u	n	n
O=C(NCCN1CCN(c2ccccc2)CC1)Nc1cccc(Cl)c1	u	n	u	u	u	n

Screening data (PubChem BioAssay)
